The source of these data is PubChem BioAssay AID652120 (NMMLSC, 2013).

SMILES strings stand for the structures. A number with no mark means an inactive call.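 How the source made its calls: active means viability below 50% at the top dose and a half-maximal effect concentration under 10 µM; inactive means the rest.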

The nature of this assay: NIH 3T3 cell cytotoxicity, dose response, cytotoxicity control for AML myeloid differentiation project, CellTiter-Glo, Powder Set01 subset01 (AID 652120). As to conditions: NIH 3T3 viability, ATP luminescence (CellTiter-Glo); series mostly up to 10 µM; viability: at the top concentration. (In ATP-based viability assays light output follows the ATP content of the culture.)
As for `O=C(O)c1cccnc1Nc1ccc(Cl)cc1`, the viability (commonly a per cent measure of how many cells are alive, often set against a control) is 68.4%.

On to `Cc1ccc(Nc2nc(=O)c3cccnc3s2)c(Br)c1`, for which the “viability” value is 67.7%.

Regarding `O=C(CCNC(=O)c1ccc(Cl)cc1)NC1CCCc2ccccc21` (stereo not drawn), the “viability” value is 68.5%.
